High-throughput results from PubChem BioAssay.
In the library only some 6.6% were active in any assay of this set; here they are far more common.
GDH-TPI inh – GDH-TPI coupling enzyme inhibitors, primary screen, artefact control for M. tuberculosis FBA inhibitor project, biochemical, absorbance, full deck. hit rate 1.2% among 360,000. AID 588335, 2011. GDH-TPI coupled enzyme counterscreen, NADH absorbance. inhibition, % at 4.8 µM; in the data active = inhibition above about 30%
BoNT-F LC inh – BoNT/F light chain protease inhibitors, primary screen, biochemical, flow cytometry, MLPCN library; Multiplex microsphere protease cleavage assay; hit rate 0.22% among 360,000; Botulinum neurotoxin type F light chain protease (Clostridium botulinum); inhibition, % at 10 µM; AID 588497, 2011; in the data active = inhibition above about 35%, passing the limit was not always enough; inconclusive = no clear call, values can overlap the other calls
Bead autofluor – counter-screen for toxin protease inhibitors: compound fluorescence. fluorescence intensity (concentration not given with the values). hit rate 3.1% among 360,000. compound autofluorescence counterscreen, microsphere flow cytometry; stronger effect = higher value. AID 624483; in the data active = fluorescence intensity above about 16000; inconclusive = no clear call, values can overlap the other calls
Anthrax LF prot – Bacillus anthracis LF protease inhibitors, primary screen, biochemical, multiplex microsphere, MLPCN library | Lethal factor (Bacillus anthracis), P15917 | multiplex microsphere protease cleavage assay | inhibition, % at 10 µM | hit rate 0.12% among 360,000 | AID 588501, 2011
BoNT A protease – BoNT/A light chain protease inhibitors, primary screen, biochemical, flow cytometry, MLPCN library; inhibition, % at 10 µM; multiplex microsphere protease substrate cleavage; hit rate 0.17% among 360,000
Mtb FBA inh – Mtb FBA enzyme inhibitors, primary screen, biochemical, fluorescence, strain H37Rv; purified M. tuberculosis FBA, fluorescence read-out; inhibition, % at 1 µM; hit rate 2.3% among 360,000; AID 588726, 2011; in the data active = inhibition above about 27%
Target sequence (P9WQA3 whole entry, looked up): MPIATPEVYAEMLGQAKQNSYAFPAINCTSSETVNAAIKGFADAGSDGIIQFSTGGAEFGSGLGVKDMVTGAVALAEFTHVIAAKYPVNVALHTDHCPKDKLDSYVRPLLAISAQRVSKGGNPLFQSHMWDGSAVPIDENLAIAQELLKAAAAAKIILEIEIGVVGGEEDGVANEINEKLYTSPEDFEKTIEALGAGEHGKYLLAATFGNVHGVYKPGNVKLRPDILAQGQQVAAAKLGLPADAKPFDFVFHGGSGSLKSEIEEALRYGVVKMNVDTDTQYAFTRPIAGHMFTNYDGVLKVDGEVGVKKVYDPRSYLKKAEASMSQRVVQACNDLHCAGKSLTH
Of the large screens only hits and unclear results are named; the others gave an inactive call. Cut-off read from the data, not from the text of the source, unless noted: active = inhibition above about 30%; inconclusive = no clear call, values can overlap the other calls; inactive = below that.

CN(Cc1ccccc1)c1ncnc2c1cnn2-c1ccccc1	Bead autofluor 22100
O=C(CCCc1nc(-c2ccccc2Cl)no1)N1CCOCC1	none
O=c1c2ccccc2nnn1Cc1ccc(Br)cc1	none
CCN(CC)c1ccc(/C=N/n2nnnc2N)c(O)c1	GDH-TPI inh 38, Bead autofluor 22051
CCCCn1nnc(NC(=O)c2ccc([N+](=O)[O-])cc2Cl)n1	none
COc1ccc(OC)c(NC(=O)C2(C)CCN2CCOc2ccccc2)c1 (stereo unspecified)	none
COc1ccc(CNC(=O)c2cc(-c3ccccc3OC)on2)cc1	none
C=CCn1c(SCC(=O)NCC2CCCO2)nc2scc(-c3ccco3)c2c1=O (stereo unspecified)	Bead autofluor 22083, BoNT A protease inconclusive
CN(C)CCCNC(=O)/C(=C\C=C\c1ccccc1)NC(=O)c1ccc([N+](=O)[O-])cc1	GDH-TPI inh 34
CC1(C)NC(=O)N(CCSc2ccc(Cl)cc2)C1=O	Bead autofluor 19822
O=C(CCCn1c(=S)[nH]c2cc3c(cc2c1=O)OCO3)N1CCN(c2ncccn2)CC1	Bead autofluor 20894, BoNT A protease inconclusive
CCOC(=O)NC1(NCC(C)C)Oc2ccccc2O1	Bead autofluor 16411
CC(=O)Nc1ccc(S(=O)(=O)NC2(C(F)(F)F)NC(=O)N(C3CCCC3)C2=O)cc1 (stereo unspecified)	Bead autofluor 22547
COc1ccccc1N1CCN(S(=O)(=O)c2cccc(F)c2)CC1	Bead autofluor 22849
COCCCN1C(=O)C(=O)/C(=C(/O)c2ccc(OCC(C)C)cc2C)C1c1cccnc1 (stereo unspecified)	GDH-TPI inh 44
CCC(C)NC(=O)CN(c1ccc(Cl)c(Cl)c1)S(C)(=O)=O (stereo unspecified)	none
COc1ccc(C2=NOC(C(=O)Nc3ccc4c(c3)OCO4)C2)cc1 (stereo unspecified)	none
O=C(O)CC(Cn1[nH]nnc1=S)c1ccccc1 (stereo unspecified)	Bead autofluor 22296, BoNT A protease inconclusive
CC(C)CCNC(=O)C1CCC(=O)N1C(C)C (stereo unspecified)	none
O=C1CSc2ccc(C(=O)N3CCCCC3)cc2N1	none
CC(C)N1C(=O)CCC1C(=O)NCCc1ccccc1 (stereo unspecified)	Bead autofluor 23958
O=C(NCCc1c[nH]c2ccccc12)c1ccc2[nH]c(=O)c(=O)[nH]c2c1	none
O=C(CSc1nc2nn(-c3ccccc3)c(=O)c-2c2n1CCCCC2)Nc1ccc(F)c(F)c1	none
O=[N+]([O-])c1ccc(Cl)c(-c2ccc(/C=N/n3cnnc3)o2)c1	GDH-TPI inh 53
O=C(Nc1cccn(Cc2c(Cl)cccc2Cl)c1=O)c1ccc(Cl)cc1Cl	none
CN(C)N=Nc1nc2c(c(=O)n(C)c(=O)n2C)n1C	GDH-TPI inh 34
CC(=O)c1ccc(NC(=O)CCc2c(C)nc3ncnn3c2C)cc1	none
CS(=O)(=O)N1CCN(C(=O)c2csc3ccccc23)CC1	Bead autofluor 24374
COc1ccc(C2(C(=O)Nc3nncs3)CCCC2)cc1	Bead autofluor 22722
COCCOC(=O)c1c(N)n(Cc2ccco2)c2nc3ccccc3nc12	Mtb FBA inh 150
O=S(=O)(Cc1ccccc1)N1CCCC(c2nc(-c3ccc(F)cc3)no2)C1 (stereo unspecified)	Bead autofluor 21682
CCc1nc2ccc(C(=O)Nc3cccc(NS(C)(=O)=O)c3)cn2c1N(C)C(=O)c1cccc(OC)c1	none
Cc1cc(=O)oc2c3c(cc(OCC(=O)NCc4cccnc4)c12)OC(C)(C)CC3	Mtb FBA inh active
Cc1csc(NC(=O)C2CCCN2C(=O)Oc2ccccc2)n1 (stereo unspecified)	Bead autofluor 22986
Cc1noc(NS(=O)(=O)c2ccc(NC(=O)c3cnc4scc(C)n4c3=O)cc2)c1C	GDH-TPI inh 49
COc1ccc(/C=N/Nc2cc(OC)ncn2)cc1	GDH-TPI inh 31.1
CCOC(=O)c1ccc(-c2ccc(/C=C(\C#N)C(=O)NCC3CCCO3)o2)cc1 (stereo unspecified)	GDH-TPI inh 34, Bead autofluor 22009
